Like-named read-outs stand apart in the source and are kept apart here.
Experiments:
[1] = system: PRKD1; settings: read-out: apparent Kd; compound concentrations:100 nM and 1000 nM (sheet 'Lestaurtinib' of Supplementary Table 1),run:Lestaurtinib_02896_R3,Plate:MR030; n = 1
[2] = system: PTK2B; settings: read-out: apparent Kd, n = 1
[3] = system: SIK3; settings: read-out: apparent Kd, n = 1
[4] = compound concentrations:100 nM and 1000 nM (sheet 'Lestaurtinib' of Supplementary Table 1),run:Lestaurtinib_02443_R3,Plate:MR009
[5] = compound concentrations:100 nM and 1000 nM (sheet 'Lestaurtinib' of Supplementary Table 1),run:Lestaurtinib_02473_R3,Plate:MR010
[6] = compound concentrations:100 nM and 1000 nM (sheet 'Lestaurtinib' of Supplementary Table 1),run:Lestaurtinib_02496_R1,Plate:MR013
[7] = compound concentrations:100 nM and 1000 nM (sheet 'Lestaurtinib' of Supplementary Table 1),run:Lestaurtinib_02496_R3,Plate:MR013

Substance Lestaurtinib has a potency estimated from few doses [1] of 141 nM, a potency estimated from few doses ([2]; compound concentrations:100 nM and 1000 nM (sheet 'Lestaurtinib' of Supplementary Table 1),run:Lestaurtinib_02339_R2,Plate:MR001) of 971 nM and a potency estimated from few doses ([2]; compound concentrations:100 nM and 1000 nM (sheet 'Lestaurtinib' of Supplementary Table 1),run:Lestaurtinib_02422_R1,Plate:MR006) of 859 nM. The potency estimated from few doses ([2]; compound concentrations:100 nM and 1000 nM (sheet 'Lestaurtinib' of Supplementary Table 1),run:Lestaurtinib_02437_R3,Plate:MR007) was 800 nM, the potency estimated from few doses [2, 4] was 928 nM and the potency estimated from few doses [2, 5] was 58.4 nM. The potency estimated from few doses ([2]; compound concentrations:100 nM and 1000 nM (sheet 'Lestaurtinib' of Supplementary Table 1),run:Lestaurtinib_02487_R1,Plate:MR012) was 209 nM, the potency estimated from few doses [2, 6] was 974 nM and the potency estimated from few doses ([2]; compound concentrations:100 nM and 1000 nM (sheet 'Lestaurtinib' of Supplementary Table 1),run:Lestaurtinib_02496_R2,Plate:MR013) was 703 nM. It also gave a potency estimated from few doses [2, 7] of 966 nM, a potency estimated from few doses ([2]; compound concentrations:100 nM and 1000 nM (sheet 'Lestaurtinib' of Supplementary Table 1),run:Lestaurtinib_02572_R1,Plate:MR015) of 615 nM and a potency estimated from few doses ([2]; compound concentrations:100 nM and 1000 nM (sheet 'Lestaurtinib' of Supplementary Table 1),run:Lestaurtinib_02572_R2,Plate:MR015) of 666 nM. For the same substance, the potency estimated from few doses ([2]; compound concentrations:100 nM and 1000 nM (sheet 'Lestaurtinib' of Supplementary Table 1),run:Lestaurtinib_02748_R1,Plate:MR024) was 954 nM, the potency estimated from few doses ([2]; compound concentrations:100 nM and 1000 nM (sheet 'Lestaurtinib' of Supplementary Table 1),run:Lestaurtinib_03172_R3,Plate:MR031) was 1240 nM and the potency estimated from few doses ([3]; compound concentrations:100 nM and 1000 nM (sheet 'Lestaurtinib' of Supplementary Table 1),run:Lestaurtinib_02339_R3,Plate:MR001) was 1990 nM. For the same substance, the potency estimated from few doses ([3]; compound concentrations:100 nM and 1000 nM (sheet 'Lestaurtinib' of Supplementary Table 1),run:Lestaurtinib_02367_R3,Plate:MR003) was 2180 nM, the potency estimated from few doses ([3]; compound concentrations:100 nM and 1000 nM (sheet 'Lestaurtinib' of Supplementary Table 1),run:Lestaurtinib_02381_R2,Plate:MR004) was 2120 nM and the potency estimated from few doses ([3]; compound concentrations:100 nM and 1000 nM (sheet 'Lestaurtinib' of Supplementary Table 1),run:Lestaurtinib_02381_R3,Plate:MR004) was 1930 nM. The potency estimated from few doses ([3]; compound concentrations:100 nM and 1000 nM (sheet 'Lestaurtinib' of Supplementary Table 1),run:Lestaurtinib_02407_R3,Plate:MR005) was 1890 nM, the potency estimated from few doses ([3]; compound concentrations:100 nM and 1000 nM (sheet 'Lestaurtinib' of Supplementary Table 1),run:Lestaurtinib_02422_R2,Plate:MR006) was 1760 nM and the potency estimated from few doses ([3]; compound concentrations:100 nM and 1000 nM (sheet 'Lestaurtinib' of Supplementary Table 1),run:Lestaurtinib_02422_R3,Plate:MR006) was 1570 nM. For the same substance, the potency estimated from few doses ([3]; compound concentrations:100 nM and 1000 nM (sheet 'Lestaurtinib' of Supplementary Table 1),run:Lestaurtinib_02437_R2,Plate:MR007) was 1400 nM, the potency estimated from few doses ([3]; compound concentrations:100 nM and 1000 nM (sheet 'Lestaurtinib' of Supplementary Table 1),run:Lestaurtinib_02438_R1,Plate:MR008) was 1800 nM and the potency estimated from few doses ([3]; compound concentrations:100 nM and 1000 nM (sheet 'Lestaurtinib' of Supplementary Table 1),run:Lestaurtinib_02438_R2,Plate:MR008) was 1720 nM. The potency estimated from few doses ([3]; compound concentrations:100 nM and 1000 nM (sheet 'Lestaurtinib' of Supplementary Table 1),run:Lestaurtinib_02438_R3,Plate:MR008) was 1330 nM, the potency estimated from few doses ([3]; compound concentrations:100 nM and 1000 nM (sheet 'Lestaurtinib' of Supplementary Table 1),run:Lestaurtinib_02443_R1,Plate:MR009) was 1970 nM and the potency estimated from few doses ([3]; compound concentrations:100 nM and 1000 nM (sheet 'Lestaurtinib' of Supplementary Table 1),run:Lestaurtinib_02443_R2,Plate:MR009) was 1960 nM. For the same substance, the potency estimated from few doses [3, 4] was 964 nM, the potency estimated from few doses [3, 5] was 1240 nM and the potency estimated from few doses ([3]; compound concentrations:100 nM and 1000 nM (sheet 'Lestaurtinib' of Supplementary Table 1),run:Lestaurtinib_02482_R3,Plate:MR011) was 1570 nM. The potency estimated from few doses ([3]; compound concentrations:100 nM and 1000 nM (sheet 'Lestaurtinib' of Supplementary Table 1),run:Lestaurtinib_02487_R2,Plate:MR012) was 1700 nM, the potency estimated from few doses [3, 6] was 956 nM and the potency estimated from few doses [3, 7] was 1300 nM. The potency estimated from few doses ([3]; compound concentrations:100 nM and 1000 nM (sheet 'Lestaurtinib' of Supplementary Table 1),run:Lestaurtinib_02566_R1,Plate:MR014) was 1420 nM, the potency estimated from few doses ([3]; compound concentrations:100 nM and 1000 nM (sheet 'Lestaurtinib' of Supplementary Table 1),run:Lestaurtinib_02566_R3,Plate:MR014) was 1460 nM and the potency estimated from few doses ([3]; compound concentrations:100 nM and 1000 nM (sheet 'Lestaurtinib' of Supplementary Table 1),run:Lestaurtinib_02577_R1,Plate:MR016) was 1590 nM. It also gave a potency estimated from few doses ([3]; compound concentrations:100 nM and 1000 nM (sheet 'Lestaurtinib' of Supplementary Table 1),run:Lestaurtinib_02577_R2,Plate:MR016) of 1630 nM, a potency estimated from few doses ([3]; compound concentrations:100 nM and 1000 nM (sheet 'Lestaurtinib' of Supplementary Table 1),run:Lestaurtinib_02577_R3,Plate:MR016) of 1960 nM and a potency estimated from few doses ([3]; compound concentrations:100 nM and 1000 nM (sheet 'Lestaurtinib' of Supplementary Table 1),run:Lestaurtinib_02584_R2,Plate:MR017) of 1420 nM. For the same substance, the potency estimated from few doses ([3]; compound concentrations:100 nM and 1000 nM (sheet 'Lestaurtinib' of Supplementary Table 1),run:Lestaurtinib_02584_R3,Plate:MR017) was 1300 nM, the potency estimated from few doses ([3]; compound concentrations:100 nM and 1000 nM (sheet 'Lestaurtinib' of Supplementary Table 1),run:Lestaurtinib_02601_R1,Plate:MR018) was 1820 nM and the potency estimated from few doses ([3]; compound concentrations:100 nM and 1000 nM (sheet 'Lestaurtinib' of Supplementary Table 1),run:Lestaurtinib_02601_R2,Plate:MR018) was 1650 nM. For the same substance, the potency estimated from few doses ([3]; compound concentrations:100 nM and 1000 nM (sheet 'Lestaurtinib' of Supplementary Table 1),run:Lestaurtinib_02606_R2,Plate:MR019) was 1760 nM.

Reference: article PMC11062922 (Nature Chemical Biology, 2023)
